Drawing on PubChem BioAssay (NCI), this text covers growth for nine molecules.

Test systems include HT29 colon; SNB-75 CNS; SNB-19 CNS; U251 CNS; PC-3 prostate; SK-MEL-5 melanoma; UACC-62 melanoma; LOX IMVI melanoma; SK-MEL-28 melanoma; EKVX NSCLC; SN12C renal; UO-31 renal; TK-10 renal; ACHN renal; A498 renal; CCRF-CEM leukemia; MOLT-4 leukemia; SR leukemia; CAKI-1 renal.
Test in all cases: NCI-60 one-dose screen, 48 h (100 = growth as untreated, 0 = no growth, -100 = all killed)
Holding throughout (conditions): 10 µM

Compounds without any hit were thinned out: in the full panel of roughly 83,000, 20% have a hit.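 How to read the values: 0–100, growth inhibition (40 = 60% inhibited); 0, no net growth; -100 to 0, cell death (-40 = 40% of starting cells died; -100 = all dead).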 Unmarked numbers belong to inactive results. Active and inactive are the calls of the source. Rule for the calls: active = growth percent below 10; inactive = the rest.

Regarding `CN(C)CCN=c1nc2c(c(N)n1-c1ccccc1)c(=S)n(-c1ccccc1)c(=S)n2-c1ccccc1`, the growth is -35.7% (active) in the assay on HT29 colon; 79% with SNB-75 CNS; 26.1% with SNB-19 CNS; 2.1% (active) in the assay with U251 CNS; 31% in the assay on PC-3 prostate; -98.8% (active) in the assay with SK-MEL-5 melanoma. In addition, the growth in the assay on UACC-62 melanoma is -90.3% (active); in the assay with LOX IMVI melanoma it was -61.4% (active); in the assay on SK-MEL-28 melanoma, -100% (active); with EKVX NSCLC, 39.8%; in the assay with SN12C renal it was 52.3%; with UO-31 renal, 3.1% (active). Also, the growth was 47.7% with TK-10 renal; 28.3% in the assay on ACHN renal; 40.3% with A498 renal; -8.26% (active) in the assay with CCRF-CEM leukemia; 3.92% (active) in the assay with MOLT-4 leukemia; 34.7% in the assay on SR leukemia.
Consider `CCN1CCCC1CNC(=O)c1ncc(-c2ccc(C(F)(F)F)cc2)c(NC2CCCCCC2)n1` (stereo not given), for which the growth is 11.7% in the assay on HT29 colon; 74.3% with SNB-75 CNS; 85.2% with SNB-19 CNS; 52.7% in the assay with U251 CNS; 58.4% with PC-3 prostate; 45.2% with SK-MEL-5 melanoma. The growth is 78.3% with UACC-62 melanoma; 87.1% in the assay with LOX IMVI melanoma; 81.5% with SK-MEL-28 melanoma; 86.7% in the assay on SN12C renal; 45% in the assay on UO-31 renal; 74.1% in the assay on TK-10 renal. In addition, the growth is 93.5% with ACHN renal; 83% with CAKI-1 renal; 58.3% with A498 renal; 63.3% in the assay with CCRF-CEM leukemia; 66.3% in the assay on MOLT-4 leukemia; -16.6% (active) in the assay on SR leukemia.
On to `O=C(Nc1ccccc1)Nc1cccc(-n2cc(-c3ccncc3)c(-c3ccc(O)c(Cl)c3)n2)c1`, for which the growth was 64.7% with HT29 colon; 48.3% in the assay with SNB-75 CNS; 77.2% in the assay on SNB-19 CNS; -9.56% (active) in the assay on U251 CNS; 31.3% in the assay with PC-3 prostate; 42.8% with SK-MEL-5 melanoma. The growth with UACC-62 melanoma was 43.8%; with LOX IMVI melanoma, 47.7%; in the assay on SK-MEL-28 melanoma, 43.6%; with SN12C renal, 59.1%; with UO-31 renal it was 26.9%; with TK-10 renal, 88.8%. In addition, the growth is 43.1% in the assay on ACHN renal; 30.1% in the assay on CAKI-1 renal; 82.5% in the assay on A498 renal; 29.9% in the assay with CCRF-CEM leukemia; 38.3% in the assay on MOLT-4 leukemia; 11.9% with SR leukemia.
In the case of `CCc1ccc2c(c1)N(CCO)C1=C(C(=O)OC1)C2c1ccccc1` (stereo not given), the growth in the assay with HT29 colon was 86.3%; in the assay with SNB-75 CNS it was 88%; with SNB-19 CNS, 104%; in the assay with U251 CNS, 45.4%; with PC-3 prostate, 93.5%; with SK-MEL-5 melanoma it was 87.3%. Further, the growth was 70.6% in the assay with UACC-62 melanoma; 94.5% in the assay with LOX IMVI melanoma; 90.9% in the assay with SK-MEL-28 melanoma; 104% in the assay on EKVX NSCLC; 105% in the assay with SN12C renal; 88.9% in the assay on UO-31 renal. Besides, the growth was 91.8% in the assay with TK-10 renal; 88.6% in the assay with ACHN renal; 101% in the assay with CAKI-1 renal; 73.4% in the assay with A498 renal; 91.9% in the assay with CCRF-CEM leukemia; 83% in the assay on MOLT-4 leukemia. The growth in the assay with SR leukemia was 63.6%.
With `O=C(CNC(=O)OCc1ccccc1)NCC(=O)Oc1ccc([N+](=O)[O-])cc1`, the growth in the assay with HT29 colon is 98.7%; in the assay with SNB-75 CNS, 109%; in the assay on SNB-19 CNS, 111%; in the assay with U251 CNS, 11.8%; in the assay on PC-3 prostate it was 89.8%; with SK-MEL-5 melanoma it was 98.1%. The growth is 107% in the assay with UACC-62 melanoma; 87.6% in the assay on LOX IMVI melanoma; 104% in the assay with SK-MEL-28 melanoma; 101% with EKVX NSCLC; 112% in the assay with SN12C renal; 86.4% in the assay on UO-31 renal. The growth was 90.3% in the assay with TK-10 renal; 105% in the assay on ACHN renal; 101% in the assay on CAKI-1 renal; 85% in the assay on A498 renal; 109% with CCRF-CEM leukemia; 99.7% in the assay on MOLT-4 leukemia. The growth in the assay on SR leukemia is 101%.
Regarding `CN(C)CCN1C(=O)c2cccc3c(-c4ccc5ncn(C6CCCCC6)c5c4)ccc(c23)C1=O`, the growth with HT29 colon is 7.45% (active); with SNB-75 CNS it was 40.1%; with SNB-19 CNS, 23.3%; in the assay with U251 CNS, 12.6%; with PC-3 prostate, 22%; in the assay on SK-MEL-5 melanoma, 21.4%. The growth was 24.6% in the assay with UACC-62 melanoma; 13.8% with LOX IMVI melanoma; 47.2% in the assay on SK-MEL-28 melanoma; 29.8% with EKVX NSCLC; 19.3% in the assay on SN12C renal; 2.42% (active) in the assay on UO-31 renal. For the same molecule, the growth with TK-10 renal is 26.7%; in the assay with ACHN renal it was 13.8%; in the assay with CAKI-1 renal, 25%; with A498 renal, 4.69% (active); in the assay on CCRF-CEM leukemia, 15.4%; in the assay on MOLT-4 leukemia it was -18.7% (active). The growth with SR leukemia was 3.59% (active).
As to `O=S(=O)(NCCNc1nccc(-c2c(-c3ccc(F)cc3)nc3sccn23)n1)c1ccc2ccccc2c1`, the growth was 44.9% in the assay with HT29 colon; 79.3% with SNB-75 CNS; 105% with SNB-19 CNS; 71% with U251 CNS; 73.4% in the assay with PC-3 prostate; 69.2% in the assay on SK-MEL-5 melanoma. For the same molecule, the growth is 71.7% in the assay on UACC-62 melanoma; 71.3% with LOX IMVI melanoma; 93% in the assay with SK-MEL-28 melanoma; 80.7% in the assay with SN12C renal; 43.4% with UO-31 renal; 83.7% in the assay with TK-10 renal. Also, the growth in the assay with ACHN renal was 56.6%; with CAKI-1 renal, 68.5%; in the assay with A498 renal, 79.5%; in the assay on CCRF-CEM leukemia, 61.7%; in the assay on MOLT-4 leukemia it was 54%; in the assay with SR leukemia, 46.6%.
As for `O=C1OCC2=C1C(c1cccc(Cl)c1)c1cc3c(cc1N2CCO)OCO3` (stereo not given), the growth in the assay on HT29 colon was 4.61% (active); with SNB-75 CNS, 11.7%; with SNB-19 CNS, 37.8%; with U251 CNS, 17.1%; in the assay with PC-3 prostate, 25.2%; with SK-MEL-5 melanoma, 19%. Moreover, the growth was 22.2% in the assay on UACC-62 melanoma; 42.8% in the assay with LOX IMVI melanoma; 51.3% with SK-MEL-28 melanoma; 56.6% with EKVX NSCLC; 42.9% in the assay on SN12C renal; 45.1% in the assay with UO-31 renal. Further, the growth in the assay with TK-10 renal is 58.2%; in the assay on ACHN renal it was 46.3%; in the assay on A498 renal, -7.88% (active); in the assay with CCRF-CEM leukemia, 9.39% (active); with MOLT-4 leukemia, 26.4%; in the assay with SR leukemia it was 32.5%.
Turning to `COc1ccc([N+](=O)[O-])c(C(=O)O)c1`, the growth was 102% in the assay on HT29 colon; 100% with SNB-75 CNS; 103% with SNB-19 CNS; 101% with U251 CNS; 99.8% in the assay with PC-3 prostate; 98.5% with SK-MEL-5 melanoma. The growth is 106% with UACC-62 melanoma; 98.5% with LOX IMVI melanoma; 106% in the assay on SK-MEL-28 melanoma; 99.9% in the assay on SN12C renal; 88% with UO-31 renal; 104% in the assay on TK-10 renal. Besides, the growth in the assay on ACHN renal was 105%; in the assay with CAKI-1 renal it was 95.7%; in the assay with A498 renal it was 85.6%; in the assay on CCRF-CEM leukemia it was 112%; in the assay with MOLT-4 leukemia it was 74.4%; with SR leukemia, 93.8%.
